Laboratory results taken from the supplement of paper PMC12632987.
Whole data set: some 4,500 sequences, median “median log2 fold change of GCK-ALFA target abundance (FLAG IP / Myc IP barcode read proportion)” near 0.078, cut for the lowest 2% near -0.6. Only a selection was taken, and the lowest values are over-represented in it overall.

B1: GBRAP_52_5974 (protein)
chain: MEEEMRKLAKEIVALILAGDEAGARALLEEIAATKTEEEITLLFKELAKLAKTATPEERDAIVEAALLAEDIALAAGFDEAVMDSNLADVVKAAVDAEKA
B2: GBRAP_184_5132 (protein)
chain: TLLERAVEAKTAEELIAKARAVVEEAAAAGARLVLSVFAEDLSVEDNIAVIRELGELKAAHPQIEAIIVDLPEVSEEDLDKLIEAADAAGVKLVAAIPDE
B3: GBRAP_52_6073 (protein)
chain: MEEKIEKLAEEITEAIKAGDDEKALELLEKAVKELSEEEIKKLLVLTAKKVAKLNEEEHERFVDILDEFEDILIENGISEEDALLIVGDALAALAKEVAK
B4: GBRAP_52_6102 (protein)
chain: MREELRKKVREILELVREGKLEEARKKIKELVESLNDEEIRLVADEIAELAREAAPEDLDAVWTLAEMFAEELEKAGKPEVLVDYLLASTAAALYEREQA
B5: GBRAP_195_5410 (protein)
chain: MKVVGRVLRIEESDTPEDILAKIEAIVAEVKEESNGDLVLVVARHPSVPEETVRAAVAEAAERYPEIKITVEIFDDISLPLETLEAFARMEVANEEEERE
B6: GBRAP_160_3988 (protein)
chain: EEEKKKLLKEIEEIFKETYELASGEDPENRLTVVRVHMGEILLLAEESGILSEESIEKIDEILDELVEKVAANPDMTDEELKALLEEALKKIKEIIEAEK
B7: GBRAP_137_3679 (protein)
chain: MKVKITIEEHEDVVEITVTIEDKETGEELAEKIEDIAVEVGALAISVEKNEDGTYEVTIYVPKEKLEELLKKILELLKDADEVEIIRIVDGKETVEVIKN
B8: GBRAP_73_6498 (protein)
chain: LTDTGLTDEEIADIVDHENDIFNGGEEAYEAAVARIRAALPELSPERQELLRRILEAAERAKKKDKLLAYELVALALAVVEGLDLEKARRALEALEKRLE
B9: GBRAP_52_6205 (protein)
chain: MHERMRAHARELVALVKAGDLDAARAYARELARTLNEEELELLGEELVELAKTAAPEDLDAIFKAAEILSDVLEEEGFDEALADGLLNRVAAALYERELK
B10: GBRAP_160_4347 (protein)
chain: MEAAEKLIKELKEATERVIAEVDKLSVEQVAVVAAGEFGAVAMEAAEDERYSDEMVDVIIDAQDKILAFLDENKDASPEEIKEGIKKITEEAIKKIKEIA
B11: GBRAP_160_4081 (protein)
chain: SAAHEKLIKEVTEIFDEALKMMEGVTPAEAVAIALVALGEVALLIEEEEELSEEDKDKLLALVDAAEAEVRAAADATVAELKALLERHRDEIVAAIKALD
B12: GBRAP_35_5623 (protein)
chain: NTDKEIAEAVVAVLEDTLLAKDTVPADTFIDTAIKVARLGIEVAKELKEYKENAKKILEAVEKLLKAAKERAKETGAPEEKLKEIEKLLKEVEELKKKLE
B13: GBRAP_11_2643 (protein)
chain: KKEKLKKAAELAKKAIEALKKLLEEGVDNEELRKKIEELLEELSKLVKEYADESLKKLVEIAKELWKKSLEDPENAEEYVKNLLAALRVLSAELEEEIEE
B14: GBRAP_160_4726 (protein)
chain: SERIREFVERFEERFLETIEATEDESKEEQAAMFRGTAGEILMEALEEPFLSDEMEDVVAEELDALVAELEANWDASKEEKKAIVREHMERLRERLLALA
B15: GBRAP_160_4491 (protein)
chain: SAKVEEAKKEVKAIVDDAVDAIAEAPADQRAAIARAYAGDIVQTLLELGVVTDEQAETVLDTAEAGLAAVVAASAAGAAAAAAAAAALVATLNDMIKKFS
B16: GBRAP_14_3817 (protein)
chain: MEELKKKIKEILDDLYEELVEDIGLDEEKVKKLIDKALEEIFKALDDPEGSEEKIKEIMEKLKKEIEKLAAELGADEAAAARALVTDAEYEIDEAIEEAK
B17: GBRAP_160_4228 (protein)
chain: METVEKIVEIFRETFLEALELIEGESEEERRVILDVAVGEIILEVEEIEEATDEMVEIVDERAEKLAERLLAARDASREERRALVEEEAKKLREELEKLA
B18: GBRAP_52_6106 (protein)
chain: ARARVRALVEEALALVRAGREEEARALLEAFARTANEEELELFAEALAELAREAAPEDLDAVWRLAEMAAEALEAAGWPDVLVDDLLARVAAALYERELK
B19: GBRAP_160_4092 (protein)
chain: SEEIEKLIEEIDELRDETKEMIKGESREERATIIRGFGGEVIMLLFESGIVSEEVEDLADELFDELVATVEANPELTEEEIFALIDETVDEIKEAIKEDH

What follows are binders tested against GABARAP, O95166 (assay: median log2 fold change of GCK-ALFA target abundance (FLAG IP / Myc IP barcode read proportion) (log2 ratio); each designed protein is fused to an ALFA-tag nanobody in HEK293 cells to bring the named protein to FLAG-tagged glucokinase (GCK); Myc marks an untargeted standard; higher = target protein stabilised (more abundant)). Conditions: target protein: 3xFLAG-MCP-GCK-ALFA reporter; HEK293 landing pad (RPLP).
Sequence of GABARAP, O95166 (O95166 whole entry, the tested form may be a part): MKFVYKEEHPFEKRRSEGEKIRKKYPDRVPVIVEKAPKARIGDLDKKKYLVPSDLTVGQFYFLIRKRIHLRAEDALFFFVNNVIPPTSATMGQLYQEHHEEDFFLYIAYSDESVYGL
Procedure, shortened: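 The readout is target abundance, the per-binder median log2 ratio of FLAG to Myc barcode read proportions. It came from HEK293 landing-pad cells carrying a recombined ALFA-nanobody-fused binder library, induced with 2 μg mL^−1 doxycycline and transfected with a plasmid for a FLAG-tagged target and a Myc-tagged standard. After 48 h, lysates were immunoprecipitated with anti-FLAG and anti-Myc, and circular RNA barcodes were reverse transcribed, amplified and sequenced. Each barcode needed a proportion of at least 10^−7 in both replicates and each binder at least 3 barcodes per replicate, a pseudocount of 10^−6 was added, and the replicates were pooled.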

B1 and B2 are within 0.2 log units of each other in “median log2 fold change” value: -0.0573 for the first, 0.00161 for the second.

Going from B3 to B4, the “median log2 fold change” value rises from -0.605 to 0.197.

First: B5
Second: B6
The “median log2 fold change” value of the first is higher: 0.261 for the first, -0.199 for the second.

First: B7
Second: B8
The “median log2 fold change” value of the first is higher: -0.124 for the first, -0.718 for the second.

Compared with B9, B10 is higher in “median log2 fold change” value: -0.122 for the first, 0.152 for the second.

First: B11
Second: B12
The “median log2 fold change” value of the first is higher: 0.134 for the first, -0.669 for the second.

B13 and B14 are within 0.2 log units of each other in “median log2 fold change” value: 0.271 for the first, 0.0951 for the second.

Compared with B15, B16 is higher in “median log2 fold change” value: -1.1 for the first, -0.057 for the second.

B17 and B18 are within 0.2 log units of each other in “median log2 fold change” value: -0.393 for the first, -0.266 for the second.

In the case of B19, the “median log2 fold change” value is reported as -0.649.
